Measurements: PubChem BioAssay (Tox21)
Inconclusive results are not listed. A call without a number means that no potency is given here. The source made the active and inactive calls. Calls follow the shape of the dose curve; as a rule, active = well fitted inhibition curve with a large enough effect in the signal ratio in the repeat runs; inconclusive = weak or mixed curves, or effect the other way; inactive = flat fitted curve, though single readings scatter; the % refers to the signal ratio. Residues, ends and D or L forms follow the SMILES beside them.

Experiment: qHTS assay for small molecule disruptors of the mitochondrial membrane potential (AID 720635)
Conditions: HepG2 mitochondrial membrane potential, Mito-MPS dye ratio; series mostly up to 83.2 µM
Source text: U.S. Tox21 Program National Center for Advancing Translational Sciences [NCATS] NIH Chemical Genomics Center [NCGC] U.S. Environmental Protection Agency [EPA] National Institutes of Environmental Health Sciences [NIEHS] National Toxicology Program [NTP] U.S. Food and Drug Administration [FDA] Tox21 Assay Overview: Mitochondrial membrane potential (MMP), one of the parameters for mitochondrial function, is generated by mitochondrial electron transport chain that creates an electrochemical gradient by a series of redox reactions. This gradient drives the synthesis of ATP, a crucial molecule for various cellular processes. Measuring MMP in living cells is commonly used to assess the effect of chemicals on mitochondrial function. […] The dye accumulates in the mitochondria of healthy cells as aggregates, with red fluorescence. The mitochondrial potential collapses and the dye can no longer accumulate in the mitochondria and remains in the cytoplasm in monomers, with green fluorescence.
Tox21 Assay Protocol Summary: 2,000 HepG2 cells in 5 uL/well were dispensed into black, clear-bottom 1536-well plates using a Multidrop Combi (Thermo Scientific) dispenser. The assay plates were incubated overnight at 37C to allow cells to attach to the wells, followed by the transfer of 23 nL compound or DMSO vehicle by a pin tool (Kalypsys). The plates were incubated for 1 hr at 37C and 5% CO2, followed by the addition of 5 uL of 2X Mito-MPS dye (BD Biosciences) into each well using Flying Reagent Dispenser (Aurora Discovery) and then following 30 min incubation at 37C. Fluorescence intensity (490nm excitation and 535nm emission for monomers; and 540nm excitation and 590nm emissions for aggregates) was measured using an Envision plate reader.
In the case of `Nc1ccn([C@H]2CC[C@@H](CO)O2)c(=O)n1`, the Potency is reported as “inactive”.
For `Nc1ccc(S(=O)(=O)c2ccc(N)cc2)cc1`, the Potency was “inactive”.
With `Cc1ccc(S(=O)(=O)NC(=O)NN2CCCCCC2)cc1` the Potency was “inactive”.
With `CC(O)C(=O)O` (stereo not given) the Potency was “inactive”.
In the case of `C1N2CN3CN1CN(C2)C3`, the Potency is reported as “inactive”.
With `CCOc1ccc(NC(=O)CC(C)O)cc1` (stereo not given) the Potency was “inactive”.
With `Cc1cc(=O)n(-c2ccccc2)n1C` the Potency was “inactive”.
For `CNC[C@H](O)c1cccc(O)c1`, the Potency was “inactive”.
In the case of `Nc1ccc(C(=O)O)cc1`, the Potency is reported as “inactive”.
With `CC(=O)Nc1nnc(S(N)(=O)=O)s1` the Potency was “inactive”.
In the case of `CC(=O)NS(=O)(=O)c1ccc(N)cc1`, the Potency is reported as “inactive”.
With `CC(C)(Oc1ccc(C2CC2(Cl)Cl)cc1)C(=O)O` (stereo not given) the Potency was “inactive”.
In the case of `Cc1noc(NS(=O)(=O)c2ccc(N)cc2)c1C`, the Potency is reported as “inactive”.
In the case of `O=C(O)c1[nH]n(-c2ccc(S(=O)(=O)O)cc2)c(=O)c1N=Nc1ccc(S(=O)(=O)O)cc1`, the Potency is reported as “inactive”.
In the case of `O=C(O)c1cc(N=Nc2ccc(S(=O)(=O)Nc3ccccn3)cc2)ccc1O`, the Potency is reported as “inactive”.
With `CCCN(CCC)S(=O)(=O)c1ccc(C(=O)O)cc1` the Potency was “inactive”.
For `NC(N)=O`, the Potency was “inactive”.
With `O=C(O)CCCCCCCC(=O)O` the Potency was “inactive”.
In the case of `c1ccc2[nH]ccc2c1`, the Potency is reported as “inactive”.
In the case of `COc1ccc2[nH]cc(CCNC(C)=O)c2c1`, the Potency is reported as “inactive”.
In the case of `CCCC(CCC)C(=O)O`, the Potency is reported as “inactive”.
With `OCCc1ccccc1` the Potency was “inactive”.
For `CC(O)CO` (stereo not given), the Potency was “inactive”.
In the case of `NC(=O)NC1NC(=O)NC1=O` (stereo not given), the Potency is reported as “inactive”.
For `CC1(C)[C@@H]2CC[C@@]1(C)C(=O)C2`, the Potency was “inactive”.
For `NC(N)=NC(=O)c1nc(Cl)c(N)nc1N`, the Potency was “inactive”.
In the case of `NC(=O)c1cnccn1`, the Potency is reported as “inactive”.
In the case of `O=C(C1CCCCC1)N1CC(=O)N2CCc3ccccc3C2C1` (stereo not given), the Potency is reported as “inactive”.
For `CC(C)[C@@H]1CC[C@@H](C)C[C@H]1O`, the Potency was “inactive”.
In the case of `O=S(=O)(O)c1ccc2cc(O)ccc2c1`, the Potency is reported as “inactive”.
With `NC(=O)c1ccccc1O` the Potency was “inactive”.
For `CCCC(O)C(CC)CO` (stereo not given), the Potency was “inactive”.
In the case of `CC(O)CN(CCN(CC(C)O)CC(C)O)CC(C)O` (stereo not given), the Potency is reported as “inactive”.
In the case of `Nc1ccc(O)c(C(=O)O)c1`, the Potency is reported as “inactive”.
For `COC(=O)[C@H](Cc1ccccc1)NC(=O)[C@@H](N)CC(=O)O` (H-Asp-Phe-OMe), the Potency was “inactive”.
With `O=C(O)c1cccc([N+](=O)[O-])c1` the Potency was “inactive”.
With `O=c1cc[nH]c(=S)[nH]1` the Potency was “inactive”.
With `CCCCCCCCCCCCCCCC(=O)O` the Potency was “inactive”.
In the case of `O=C(O)c1cccnc1`, the Potency is reported as “inactive”.
In the case of `O=NO`, the Potency is reported as “inactive”.
